In the supplement of paper PMC6555819:

What was measured:
Experiment in all cases: PBM binding z-score (relative to random genomic background probes); higher = stronger binding; sequences stand for … in GC…GCGATTGACAGCGTAGAATGAAGG
[1] = system: RARb homodimer (NR concentration 270 nM)
Summary of the method: (§1)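 The probes on custom Agilent 4×180K protein-binding microarrays were double-stranded, with 34-nt variable regions bearing direct-repeat seeds, single-nucleotide variants, half-site ablations and random human genomic background sequences. Incubation lasted 1 h with ligand-free nuclear receptor dimers in PBS pH 7.4, 2% milk, 0.02% Triton X-100, 1 mM DTT, 0.2 mg/mL BSA and 0.4 mg/ml salmon testes DNA. Antibodies against each partner (one per run) detected bound dimers, and fluorescence scans were regression-normalized. Binding z-scores take the random background probes as reference.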

[2] = system: RARg:RXRa (NR concentration 270 nM, RXRa partner concentration 90 nM)
Summary of the method: as §1

[3] = system: RARg homodimer (NR concentration 270 nM)
Summary of the method: as §1

[4] = system: RXRa DBDmut IVT, anti-RXR (DBD mutation: RXRa K156A/R161A, NR concentration 90 nM)
Summary of the method: as §1

[5] = system: RXRa homodimer (NR concentration 180 nM)
Summary of the method: as §1

[6] = system: THRa:RXRa (NR concentration 90 nM, RXRa partner concentration 90 nM)
Summary of the method: as §1

[7] = system: THRa homodimer (NR concentration 90 nM)
Summary of the method: as §1

[8] = system: VDR homodimer (NR concentration 270 nM)
Summary of the method: as §1

Row | Sequence | PBM binding z-score [1] | PBM binding z-score [2] | PBM binding z-score [3] | PBM binding z-score [4] | PBM binding z-score [5] | PBM binding z-score [6] | PBM binding z-score [7] | PBM binding z-score [8]
1 | TAGCCGAGGTCATGCGGGCCAGTATAGTGTCGGC | 4.39 | 6.21 | 5.83 | 3.81 | 6.86 | 4.36 | 2.99 | 4.62
2 | TCGAGTAGGGTACCAATGGGGCATTCAGCTTTCT | 0.23 | -0.106 | -0.439 | -0.161 | 0.0647 | -0.59 | -0.915 | -0.697
3 | GGTGCTAGGTCAACTGATGGTCAGCTAAAGCTCG | 3.76 | 5.3 | 5.75 | 1.28 | 2.7 | 2.99 | 1.07 | 0.446
4 | CGAGCGAGGGCATGAGTTGATAGCAAATGCCGAT | 0.657 | 1.14 | 1.22 | 2.15 | 1.19 | 0.963 | -0.509 | 1.46
5 | GCTTGTAGATCCAGGTTAAGAAAGACTAAGCTAA | -0.153 | -0.172 | -0.0642 | -0.00816 | -0.0609 | 0.485 | -0.162 | -0.0555
6 | CGAACTAGGGCATCCAGGACAGTGAATACATTGA | 0.585 | 0.674 | 1.17 | 0.66 | 0.135 | 1.61 | 0.745 | 0.366
7 | AGAATGAGGTTATTTAGATCAGGGAATTGCGGTC | 0.824 | 1.13 | 0.824 | 2.53 | 1.9 | 2.17 | 1.06 | 1.48
